Experimental data published in PubChem BioAssay (NCATS).
Values joined by “and” are separate entries in the source; they are usually repeats but may differ in a detail not shown here. Identical values can stand only once. Results filed as inconclusive are left out. Active and inactive are the calls of the source. Calls come from the whole dose curve; as a rule, active = well fitted curve in the direction sought with a large enough effect; inconclusive = small, poorly fitted or top-dose-only effect, or another doubt; inactive = no such curve, though single readings can be large; an effect the other way counts as inactive or inconclusive.

Key:
[1] = system: CRL-7250; experiment: Cytotoxic Profiling of Annotated Libraries Using Quantitative High-Throughput Screening (AID 1296008); conditions: Five cell lines viability, CellTiter-Glo ATP luminescence, 48-72 h; max response: stronger effect = lower value; note: nearly all actives have a fitted effect of over 60% in size; for max response: % is set by controls: 0 for no effect and ±100 for the full control effect
How it was run: (§1)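 Cytotoxicity was measured as CellTiter-Glo ATP luminescence, read after 10 min at room temperature. Compound treatment of the cells lasted 48 or 72 hr at 37 degrees Celsius in a qHTS format.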

[2] = system: HEK293; experiment: as above; conditions: Five cell lines viability, CellTiter-Glo ATP luminescence, 48-72 h; max response: stronger effect = lower value
How it was run: as §1

[3] = system: HaCat; experiment: as above; conditions: Five cell lines viability, CellTiter-Glo ATP luminescence, 48-72 h; max response: stronger effect = lower value
How it was run: as §1

[4] = system: KB-3-1; experiment: as above; conditions: Five cell lines viability, CellTiter-Glo ATP luminescence, 48-72 h; max response: stronger effect = lower value
How it was run: as §1

[5] = system: NIH3T3; experiment: as above; conditions: Five cell lines viability, CellTiter-Glo ATP luminescence, 48-72 h; max response: stronger effect = lower value
How it was run: as §1

[6] = system: HACAT; experiment: qHTS assay to identify novel small-molecules to repurpose for Merkel cell carcinoma treatment (AID 1296009); conditions: MCC and control cell lines, CellTiter-Glo viability, 72 h; at 44.8 µM (top of the series) unless noted; note: nearly all actives have a fitted effect of over 60% in size
How it was run: (§2)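 Cell viability measured by CellTiter-Glo following 72 hr compound treatment at 37 degree celsius, with NPC and MIPE libraries tested in 8- and 11-point concentration series.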

[7] = system: HEK293T; experiment: as above; conditions: MCC and control cell lines, CellTiter-Glo viability, 72 h; series mostly up to 44.8 µM
How it was run: as §2

[8] = system: C33A; experiment: Primary qHTS to identify gynecologic anti-cancer compounds using libraries of approved drugs and bioactive compounds (AID 1345084); conditions: Gynecologic cancer cell panel viability, ATPlite luminescence, 48 h; series mostly up to 57.5 µM; note: % is set by controls: 0 for no effect and ±100 for the full control effect; nearly all actives have a fitted effect of over 55% in size
How it was run: (§3)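 Cells, 1,000 per well, were allowed to settle for 16 h at 37 C before compound addition. Five concentrations were tested for 48 h, and viability was read by ATPlite luminescence after 15 min at room temperature.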

[9] = system: CAOV3; experiment: as above; conditions: Gynecologic cancer cell panel viability, ATPlite luminescence, 48 h; series mostly up to 57.5 µM
How it was run: as §3

[10] = system: CASKI; experiment: as above; conditions: Gynecologic cancer cell panel viability, ATPlite luminescence, 48 h; series mostly up to 57.5 µM
How it was run: as §3

[11] = system: Es-2; experiment: as above; conditions: Gynecologic cancer cell panel viability, ATPlite luminescence, 48 h; series mostly up to 57.5 µM
How it was run: as §3

[12] = system: HeLa; experiment: as above; conditions: Gynecologic cancer cell panel viability, ATPlite luminescence, 48 h; series mostly up to 57.5 µM
How it was run: as §3

CCc1cc2c(=O)c(-c3nc4ccccc4s3)coc2c(CN2CCCCC2)c1O
inactive: max response [1] 0.116% | outcome [2] | outcome [3] | max response [4] -10.9% | max response [5] 2.93% | outcome [6] inactive [at 17.4 µM] | Potency [7] | Potency [8] | Potency [9] | Potency [10] | Potency [11] | Potency [12]

C/C(=C/CO)CC[C@@H]1[C@@]2(C)CCC[C@](C)(C(=O)O)C2CC[C@@]1(C)O (some centres not stated)
inactive: max response [1] 2.67% | outcome [2] | outcome [3] | max response [4] 3.08% | max response [5] -1.08% | outcome [6] | Potency [7] | Potency [8] | Potency [9] | Potency [10] | Potency [11] | Potency [12]

C=C[C@H]1[C@H](O[C@@H]2O[C@H](CO)[C@@H](O)[C@H](O)[C@H]2O)OC=C2C(=O)OCC[C@]21O
inactive: max response [1] 0.194% | outcome [2] | outcome [3] | max response [4] 0.223% | outcome [5] | outcome [6] | Potency [7] | Potency [8] | Potency [9] | Potency [10] | Potency [11] | Potency [12]

O=C(c1ccc(C#Cc2cccc(F)c2)cn1)N1CC2CC2C1 (configuration not stated)
inactive: outcome [1] | outcome [2] | outcome [3] | outcome [4] | max response [5] 3.17% | outcome [6] | Potency [7] | Potency [8] | Potency [9] | Potency [10] | Potency [11] | Potency [12]

C=C1CC[C@@H]2[C@](C)(CO[C@@H]3O[C@H](CO)[C@@H](O)[C@H](O)[C@H]3O)CCC[C@@]2(C)[C@@H]1CCC1=CCOC1=O
inactive: outcome [1] | outcome [2] | outcome [3] | max response [4] 2.64% | outcome [5] | outcome [6] inactive [at 17.4 µM] | Potency [7] | Potency [8] | Potency [9] | Potency [10] | Potency [11] | Potency [12]

C=C1CCC[C@]2(C)C[C@]3(O)OC(=O)C(C)=C3C[C@@H]12
inactive: outcome [1] | outcome [2] | outcome [3] | outcome [4] | outcome [5] | outcome [6] | Potency [7] | Potency [8] | Potency [9] | Potency [10] | Potency [11] | Potency [12]

Cn1ccnc1CCOC(c1cc2nccc(C(=O)O)c2[nH]1)c1ccccc1Cl (configuration not stated)
inactive: outcome [1] | outcome [2] | outcome [3] | max response [4] 2.27% | max response [5] 4.24% | outcome [6] | Potency [7] | Potency [8] | Potency [9] | Potency [10] | Potency [11] | Potency [12]

Cc1nn(C)c(COc2ccc(N3CCN(S(=O)(=O)N(C)C)CC3)cc2)c1-c1cccc2c(CCCOc3cccc4ccccc34)c(C(=O)O)n(CCN3CCOCC3)c12
inactive: max response [1] -5.39% and -9.48% | outcome [2] | outcome [3] | max response [4] 3.5% | max response [5] -0.0408% | outcome [6] | Potency [7] | Potency [8] | Potency [9] | Potency [10] | Potency [11] | Potency [12]

CC(=C/C(=O)O)/C=C/[C@]1(O)[C@@]2(C)CO[C@]1(C)C[C@H](O[C@@H]1O[C@H](CO)[C@@H](O)[C@H](O)[C@H]1O)C2
inactive: max response [1] 1.76% | outcome [2] | outcome [3] | max response [4] 0.594% | max response [5] -8.59% | outcome [6] inactive [at 17.4 µM] | Potency [7] | Potency [8] | Potency [9] | Potency [10] | Potency [11] | Potency [12]

CC1=CC(=O)C2C(C)(C)CCCC2(C)C12CCC1(COC(=O)C1)O2 (configuration not stated)
inactive: max response [1] -1.45% | outcome [2] | outcome [3] | max response [4] 5.32% | max response [5] -3.33% | outcome [6] | Potency [7] | Potency [8] | Potency [9] | Potency [10] | Potency [11] | Potency [12]

C=C(C)C(C)C1OC23CC4(CO2)C(CCC2C5(C)CCC(OC6OCC(O)C(OC7OC(CO)C(O)C(OC8OCC(O)C(O)C8O)C7O)C6OC6OC(CO)C(O)C6O)C(C)(C)C5CCC24C)C3C(C)(O)C1OC(C)=O (configuration not stated)
inactive: max response [1] -0.008% | outcome [2] | outcome [3] | max response [4] 6.52% | max response [5] -2.26% | outcome [6] inactive [at 9.27 µM] | outcome [7] inactive [at 9.27 µM] | activity change, negative = cytotoxicity [8] 2.75% [at 11.6 µM] | activity change, negative = cytotoxicity [9] 4.55% [at 11.6 µM] | activity change, negative = cytotoxicity [10] 5.79% [at 11.6 µM] | activity change, negative = cytotoxicity [11] 0.0055% [at 11.6 µM] | activity change, negative = cytotoxicity [12] 1.27% [at 11.6 µM]

CC(=O)O[C@H]1C[C@@H]2[C@]3(CC[C@]4(C)[C@@H](C5(C)CCC(C(C)(C)O)O5)[C@@H](O)C[C@@]24C)C[C@@]32CC[C@H](O[C@@H]3OC[C@@H](O)[C@H](O)[C@H]3O)C(C)(C)[C@H]12 (some centres not stated)
inactive: max response [1] 4.65% | outcome [2] | outcome [3] | outcome [4] | max response [5] 1.48% | outcome [6] inactive [at 17.4 µM] | Potency [7] | Potency [8] | Potency [9] | Potency [10] | Potency [11] | Potency [12]

CC1(C)CC[C@]2(C(=O)O[C@@H]3O[C@H](CO)[C@@H](O)[C@H](O)[C@H]3O)CC[C@]3(C)C(=CCC4[C@@]5(C)C[C@@H](O)[C@H](O)[C@@](C)(CO)C5CC[C@]43C)C2C1 (some centres not stated)
inactive: max response [1] 1.73% | outcome [2] | outcome [3] | outcome [4] | max response [5] -1.65% | outcome [6] inactive [at 17.4 µM] | Potency [7] | Potency [8] | Potency [9] | Potency [10] | Potency [11] | Potency [12]

CC1(C)CCC[C@@]2(C)[C@H]1[C@H](O)C=C1COC(=O)[C@@]12O
inactive: outcome [1] | outcome [2] | outcome [3] | max response [4] 4.4% | max response [5] 2.05% | outcome [6] | Potency [7] | Potency [8] | Potency [9] | Potency [10] | Potency [11] | Potency [12]

CC1CC(O)CC(C)(C)C1(O)CCO (configuration not stated)
inactive: max response [1] -5.35% | outcome [2] | outcome [3] | outcome [4] | max response [5] 0.3% | outcome [6] inactive [at 92 µM] | Potency [7] | Potency [8] | Potency [9] | Potency [10] | Potency [11] | Potency [12]

C[C@H]1[C@H](C)CC[C@]2(C(=O)O)CC[C@]3(C)C(=CC[C@@H]4[C@@]5(C)C[C@@H](O)[C@H](O)[C@@](C)(CO)[C@@H]5CC[C@]43C)[C@H]12
inactive: max response [1] 0.188% | outcome [2] | outcome [3] | outcome [4] | max response [5] 4.85% | outcome [6] | Potency [7] | Potency [8] | Potency [9] | Potency [10] | Potency [11] | Potency [12]

CC1(C)C(O)CCC2(C)C1C(O)C=C1COC(=O)C12O (configuration not stated)
inactive: max response [1] 2.08% | outcome [2] | outcome [3] | max response [4] 5.78% | max response [5] 0.735% | outcome [6] | Potency [7] | Potency [8] | Potency [9] | Potency [10] | Potency [11] | Potency [12]

COc1ccc2c(c1O)OC[C@H]1c3ccc(O)cc3O[C@@H]21
inactive: max response [1] 2.17% | outcome [2] | outcome [3] | outcome [4] | outcome [5] | outcome [6] | Potency [7] | Potency [8] | Potency [9] | Potency [10] | Potency [11] | Potency [12]

C=CC1(C)C=C2C(O)CC3C(C)(C(=O)O)CCCC3(C)C2CC1 (configuration not stated)
inactive: outcome [1] | outcome [2] | outcome [3] | max response [4] 7.58% | max response [5] -5.1% | outcome [6] | Potency [7] | Potency [8] | Potency [9] | Potency [10] | Potency [11] | Potency [12]

CC(C)C1=CCC(C)(O)C(OC2OC(CO)C(O)C(O)C2O)C1 (configuration not stated)
inactive: max response [1] -1.73% | outcome [2] | outcome [3] | outcome [4] | outcome [5] | outcome [6] | Potency [7] | Potency [8] | Potency [9] | Potency [10] | Potency [11] | Potency [12]

C=C(C)[C@H]1C[C@@H](O)C(=C)CC[C@@H](O)C(=C)[C@@H](O)C1
inactive: max response [1] -0.626% | outcome [2] | outcome [3] | outcome [4] | max response [5] -1.51% | outcome [6] | Potency [7] | Potency [8] | Potency [9] | Potency [10] | Potency [11] | Potency [12]

C=C1C(=O)OC2/C=C(\C)CC/C=C(\C(=O)O)CC/C=C(\C)CCC12 (configuration not stated)
inactive: outcome [1] | outcome [2] | outcome [3] | max response [4] 5.52% | max response [5] 2.63% | outcome [6] | Potency [7] | Potency [8] | Potency [9] | Potency [10] | Potency [11] | Potency [12]

OCCc1ccc(O[C@@H]2O[C@H](CO)[C@@H](O)[C@H](O)[C@H]2O)c(O)c1
inactive: max response [1] 1.68% | outcome [2] | outcome [3] | outcome [4] | max response [5] -4.15% | outcome [6] | Potency [7] | Potency [8] | Potency [9] | Potency [10] | Potency [11] | Potency [12]

C[C@H](NCc1ccc(OCc2ccccc2F)cc1)C(N)=O
inactive: outcome [1] | outcome [2] | outcome [3] | max response [4] -7.57% | max response [5] 1.69% | outcome [6] | Potency [7] | Potency [8] | Potency [9] | Potency [10] | Potency [11] | Potency [12]

CC(C)c1ccc(CC(=O)N2CCC[C@@H](c3cccc(OC(C)(C)C(=O)O)c3)C2)cc1
inactive: max response [1] -8.91% | outcome [2] | outcome [3] | outcome [4] | max response [5] -2.06% | outcome [6] | Potency [7] | Potency [8] | Potency [9] | Potency [10] | Potency [11] | Potency [12]

C[C@@H]1C(=O)O[C@H]2CC34[C@H]5C[C@@H](C(C)(C)C)C36[C@@H](OC(=O)[C@@H]6O)OC4(C(=O)O5)[C@]21O (some centres not stated)
inactive: max response [1] -2.58% | outcome [2] | outcome [3] | max response [4] 9.69% | max response [5] 4.14% | outcome [6] | Potency [7] | Potency [8] | Potency [9] | Potency [10] | Potency [11] | Potency [12]
